Test results published in ChEMBL document CHEMBL3433997, “St. Jude Leishmania screening dataset” (2016).

Assays:
Type in all cases: functional
[1] = molecular target: Solute carrier family 2, facilitated glucose transporter member 1 (Homo sapiens) (UniProt P11166); assay: ST_JUDE_LEISH: Cytotoxicity at 2uM final concentration against transgenic Leishmania Mexicana promastigotes LmGLUT1 that are glucose transport deficient and complemented with the human glucose transporter GLUT1. Activity is measured by DNA content using SYBR green in vitro
[2] = molecular target: Hexose transporter 1 (Plasmodium falciparum) (UniProt O97467); assay: ST_JUDE_LEISH: Cytotoxicity at 2uM final concentration against transgenic Leishmania Mexicana promastigotes LmPfHT that are glucose transport deficient and complemented with the Plasmodium falciparum hexose transporter. Activity is measured by DNA content using SYBR green in vitro
[3] = molecular target: Glucose transporter (Leishmania mexicana) (UniProt O61059); assay: ST_JUDE_LEISH: Cytotoxicity at 2uM final concentration against transgenic Leishmania Mexicana promastigotes LmGT2 that are glucose transport deficient and complemented with the L. Mexicana glucose transporter 2. Activity is measured by DNA content using SYBR green in vitro

Sequence of Solute carrier family 2, facilitated glucose transporter member 1 (Homo sapiens) (P11166 whole entry): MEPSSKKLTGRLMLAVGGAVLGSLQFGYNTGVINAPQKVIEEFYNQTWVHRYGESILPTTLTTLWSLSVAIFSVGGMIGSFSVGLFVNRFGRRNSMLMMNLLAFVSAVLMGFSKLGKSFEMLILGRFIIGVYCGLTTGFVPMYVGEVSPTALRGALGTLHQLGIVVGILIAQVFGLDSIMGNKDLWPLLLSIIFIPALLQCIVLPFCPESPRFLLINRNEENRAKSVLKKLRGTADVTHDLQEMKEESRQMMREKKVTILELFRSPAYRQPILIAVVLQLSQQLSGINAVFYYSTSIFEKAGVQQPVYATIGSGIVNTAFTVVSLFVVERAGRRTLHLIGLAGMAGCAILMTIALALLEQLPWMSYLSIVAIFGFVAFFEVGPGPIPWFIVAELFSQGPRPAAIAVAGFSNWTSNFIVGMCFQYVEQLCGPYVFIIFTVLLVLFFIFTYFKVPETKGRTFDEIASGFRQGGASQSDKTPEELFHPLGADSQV

Row | Structure (SMILES) | inhibition [1] | inhibition [2] | inhibition [3]
1 | Oc1ccc(CCNc2nc(NCc3ccccc3-c3ccc(C(F)(F)F)cc3)nc(N3CCNCC3)n2)cc1 | 1.66% | -2.19% | 1.94%
2 | CCN1CCC(NCc2ccc(-c3ccc(Cl)cc3)cc2)CC1 | 23.6% | 11% | 7.91%
3 | Nc1cc(-c2ccc3c(N)nccc3c2)ccc1Cl | 4.64% | 2.75% | 1.32%
4 | C[C@@H](COc1ccc(-c2ccccc2)cc1)CON1C(N)=NC(N)=NC1(C)C | 69.6% | 76.5% | 50.3%
5 | CCOc1cc(C(=O)NCCN2CCCCC2)ccc1-c1nc2cc(Cl)ccc2[nH]1 | 1.06% | 1.42% | 2.06%
6 | N=C(NCc1ccccc1)Nc1nc(-c2ccc(OCCCn3ccnc3)cc2)cs1 | 29.9% | 35.3% | 15.5%
7 | Cc1[nH]c2ccc(-c3ccccc3)cc2c(=O)c1Br | 1.91% | 4.13% | -0.5%
8 | CCOc1cc(C(=O)N[C@@H](Cc2ccccc2)[C@H](O)CNCc2cccc(OC)c2)cc(N2CCCCS2(=O)=O)c1 | 5.4% | 5.25% | 3.08%
9 | O=C(Nc1cccc(-c2ccc(NCCCN3CCCC3)nc2)c1)c1ccccc1 | 5.13% | 6.59% | 0.77%
10 | CC(C)N(CC(=O)c1ccc(O)c(C(=O)O)c1)Cc1ccccc1 | 3.53% | 3.51% | 1.67%
11 | CS(=O)(=O)c1cccc(-c2cnc(N)c3cc(-c4ccc(F)cc4)ccc23)c1 | 2.85% | 1.64% | 1.35%
12 | CCOC(=O)c1nc(-c2cc(Cl)nc(Cl)c2)[nH]c1NC(=S)NCc1ccc(NS(C)(=O)=O)cc1 | -2.02% | -1.98% | -1.67%
13 | COc1ccc2ncc(C#N)c(CCN3CCC(NCc4ccc5c(n4)NC(=O)CS5)CC3)c2n1 | 3.43% | 6.45% | 0.77%
14 | CCCC(C)Nc1nc(C)cc(N[C@@H](Cc2ccccc2)C(=O)NCCOc2ccccc2)n1 (some centres undefined) | 4.27% | 3.26% | 1.16%
15 | NCC1CCCN1Cc1ccc(-c2cccc(-c3nc4cc(C(F)(F)F)ccc4[nH]3)c2)cc1 (centres undefined) | 1.03% | 1.99% | 3.17%
16 | Cc1ccc2c(c1)c(-c1ccccc1)c(-c1ccccc1)n2CC(O)CN1CCN(CC=Cc2ccccc2)CC1 (centres undefined) | 0.38% | 1.97% | 0.7%
17 | CCCCCCOc1ccc(/C(N)=N\Cc2ccccc2)c2c1CCCC2 | 2.62% | 3.36% | 0.11%
18 | COc1ccc2c(NN=Cc3ccc(N(C)C)cc3)ccnc2c1 | 10.8% | 10.8% | 8.44%
19 | CN(C)CC(=O)NCC(NCCCNc1cc(=O)c2ccccc2[nH]1)c1cc(Br)cc(Br)c1 (centres undefined) | 5.5% | 5.13% | 5.64%
20 | CC(C)c1ccc(Nc2nc(NCCc3c[nH]cn3)nc(NCc3ccccc3)n2)cc1 | 1.58% | 1.6% | 0.61%
21 | COc1c(C=NNc2nc(=Nc3ccccc3)[nH]c(=Nc3ccccc3)[nH]2)ccc(Br)c1O | 11.3% | 11.7% | 9.27%
22 | COc1cccc(CN2CCN(C(c3ccccc3)c3ccccc3)CC2)c1O | 6.87% | 6.03% | 2.74%
23 | CC(C)NCc1cccc(-c2cccc(NC(=O)c3cccc(C#N)c3)c2)c1 | 5.22% | 4.93% | 5.23%
24 | COc1ccc2nccc([C@@H](O)CN3CCC(NC(=O)c4ccc(Cl)c([N+](=O)[O-])c4)CC3)c2c1 | 13.3% | 8.44% | 0%

Row | Structure (SMILES) | inhibition [1] | inhibition [2] | inhibition [3]
25 | C=C(C)CSc1nc2c(c(=O)n1Cc1ccco1)C1(CCCCC1)Cc1ccccc1-2 | 3.67% | 3.16% | 4.72%
26 | O=C(Nc1ccc(F)cc1F)NC1CCN(c2ccnc3cc(Cl)ccc23)C1 (centres undefined) | 6.88% | 7.63% | 6.34%
27 | COc1ccc2c(c1)[nH]c1c(/C=C/c3ccc([N+](=O)[O-])cc3)nccc12 | 3.75% | 4.42% | 3.6%
28 | Cc1cccc2nc(-c3cccc(-c4ccc(NC(=O)C(C)(C)c5ccccn5)cc4)c3)[nH]c12 | 3.05% | 1.16% | 2.94%
29 | CC(C)CC(=O)NC1CCN(Cc2c(-c3cccs3)nc3ccccc3c2C(=O)N[C@@H](C)C2CCCCC2)CC1 | 6.03% | 4.72% | 4.36%
30 | Cc1ccc(Oc2ccc(CNc3nc(Nc4cccc(F)c4)nc(Nc4cccc(F)c4)n3)cc2)cc1 | 8.54% | 8.04% | 4.75%
31 | c1ccc2c(C3CCN(CCCCOc4ccc5c(c4)CCN(C4CCC4)CC5)CC3)c[nH]c2c1 | -2.06% | 3.7% | 4.47%
32 | c1ccc(-c2cc(NCCCCCCCCNc3cc(-c4ccccc4)nc4ccccc34)c3ccccc3n2)cc1 | 105% | 104% | 83.4%
33 | COc1ccc(CN2CCCN(Cc3cccc(NC(=O)c4ccc(-c5ccccc5)cc4)c3)CC2)cc1 | -0.75% | -1.14% | -4.3%
34 | O=C(O)C[C@H](NC(=O)[C@@H]1CCCN1C(=O)c1cccc(-c2ccc(Cl)c(Cl)c2)c1)C(=O)O | 1.31% | 0.14% | 1.61%
35 | COc1nc(-n2ccc(=N)cc2)nc2ccccc12 | 12.2% | 13.4% | 2.63%
36 | CCNc1cc(C(=O)N[C@@H](Cc2ccccc2)[C@H](O)CNC2CCCC2)cc(N2CCCC2=O)c1 | 3.87% | 3.77% | 3.46%
37 | c1nc2nc3c(c(Nc4ccc5c(c4)CCC5)n2n1)CCC3 | 3.23% | -0.85% | 1.24%
38 | Cc1nc(N)nc(N)c1OCCCCCCOc1ccccc1 | 2.38% | 4.83% | -0.89%
39 | O=C(/C=C/c1ccc(Cl)cc1)NCCCCCN1CCCC(C(=O)Nc2ccc(Cl)c(Cl)c2)C1 (centres undefined) | 0.22% | 1.61% | 1.59%
40 | N=C(N)Nc1nc(-c2cccc(NC(=O)CCCCCCCON3C(N)=NC(N)=NC34CCCCC4)c2)cs1 | 2.45% | 4.13% | 3.75%
41 | CCN(CC)CCN(Cc1ccc(-c2ccc(C(F)(F)F)cc2)cc1)C(=O)Cn1c(CCc2cccc(F)c2F)nc(=O)c2cc(F)c(F)cc21 | 9.33% | 7.63% | 9.47%
42 | CCCCCCCN(Cc1ccc(OC(C)(C)C(=O)OCC)cc1)C(=O)Nc1ccc(Cl)cc1OCC | 3.65% | 0.95% | 3.11%
43 | Cc1ccc2c(Cc3cnc(N)nc3N)cc(C)c(N)c2n1 | 2.06% | 3.47% | -0.09%
44 | CN(CCC(CCN1CCC(c2c[nH]c3ccccc23)CC1)c1ccccc1)C(=O)Nc1ccc(Cl)c(Cl)c1 (centres undefined) | 2.82% | 0.21% | 0.72%
45 | Oc1cccc(CCNCCCCCCNCCc2ccc(Cl)cc2)c1 | 2.27% | 2.44% | 2.3%
46 | Cc1cc(-c2cccc(CNC3CCCC3)c2)ccc1S(=O)(=O)NCCN1CCCC1 | 5% | 3.43% | 6.24%
47 | O=C(CN1CCC2(CCC1=O)CC(=O)c1ccccc1O2)NCCN1CCOCC1 (centres undefined) | 2.45% | 7.44% | 4.93%
48 | CCn1c(C)cc(C=C2SC(=Nc3ccccc3)NC2=O)c1C | 6.88% | 4.18% | 2.93%
